Measurements: PMC4336329 (PLoS ONE, 2015)
The campaign covered roughly 310,000 compounds. About 14,000 (4.5%) showed an effect of 50% or more. The effect is printed as a negative number. This excerpt belongs to a sample that is enriched for strong results.

These molecules were tested against human ether-à-go-go-related gene (hERG) potassium channel (human, UniProt Q12809) (assay: primary screen, population patch clamp on CHO cells stably expressing hERG; higher = less effect of the substance).
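Further: peak tail current of the secondary pulse compared with the same well before compound.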

Sequence of human ether-à-go-go-related gene (hERG) potassium channel (Q12809 whole entry, looked up): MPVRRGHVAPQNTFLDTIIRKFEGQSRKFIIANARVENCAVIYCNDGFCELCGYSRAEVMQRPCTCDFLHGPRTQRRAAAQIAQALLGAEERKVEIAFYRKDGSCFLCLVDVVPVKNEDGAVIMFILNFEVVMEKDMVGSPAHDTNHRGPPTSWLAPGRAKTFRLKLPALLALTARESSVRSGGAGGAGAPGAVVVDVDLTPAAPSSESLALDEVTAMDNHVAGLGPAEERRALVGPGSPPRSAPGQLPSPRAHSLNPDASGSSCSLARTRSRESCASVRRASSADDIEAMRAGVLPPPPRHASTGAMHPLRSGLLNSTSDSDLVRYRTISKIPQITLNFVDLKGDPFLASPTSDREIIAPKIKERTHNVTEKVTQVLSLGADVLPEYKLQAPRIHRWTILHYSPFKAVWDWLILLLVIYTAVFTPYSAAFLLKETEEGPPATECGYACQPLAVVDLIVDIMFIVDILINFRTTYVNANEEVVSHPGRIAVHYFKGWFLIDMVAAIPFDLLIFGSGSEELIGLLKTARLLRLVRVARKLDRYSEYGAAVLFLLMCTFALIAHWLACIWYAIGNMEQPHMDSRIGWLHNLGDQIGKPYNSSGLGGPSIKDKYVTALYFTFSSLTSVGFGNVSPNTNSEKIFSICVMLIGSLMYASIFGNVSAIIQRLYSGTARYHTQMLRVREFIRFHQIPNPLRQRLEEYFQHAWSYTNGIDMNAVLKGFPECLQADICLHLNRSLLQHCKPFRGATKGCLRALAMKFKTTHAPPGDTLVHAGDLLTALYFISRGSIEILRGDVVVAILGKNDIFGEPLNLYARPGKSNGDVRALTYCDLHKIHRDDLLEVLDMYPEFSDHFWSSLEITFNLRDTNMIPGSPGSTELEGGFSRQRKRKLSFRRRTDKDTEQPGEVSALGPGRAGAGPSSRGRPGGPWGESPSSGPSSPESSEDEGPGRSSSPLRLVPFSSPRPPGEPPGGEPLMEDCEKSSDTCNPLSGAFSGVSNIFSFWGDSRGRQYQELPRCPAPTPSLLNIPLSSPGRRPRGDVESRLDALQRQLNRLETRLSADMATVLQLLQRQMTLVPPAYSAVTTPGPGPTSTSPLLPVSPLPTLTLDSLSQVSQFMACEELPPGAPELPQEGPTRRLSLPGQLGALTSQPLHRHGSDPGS

Structure (SMILES)	hERG current change (%, negative = inhibition) at 10uM [%]
COc1ccc(C[C@H](N)C(=O)N[C@H]2[C@@H](O)[C@H](n3cnc4c(N(C)C)ncnc43)O[C@@H]2CO)cc1.Cl	-5.25
CC1(C)C(=O)C=C[C@]2(C)[C@H]3CC[C@@]4(C)[C@H](c5ccoc5)OC(=O)[C@H]5O[C@]54[C@]3(C)[C@H](O)C[C@@H]12	8.63
CCCNC(=S)NC1CC2CCC(C1)N2Cc1ccccc1 (stereo not drawn)	-35.7
COc1ccc2c(c1)C(C)=CC(C)(C)N2C(=O)Nc1ccccc1	-14.9
CCCn1c(=O)n(C)c(=O)c2c(SCC(=O)NCC(c3ccccc3)N(C)C)nc(CC(C)C)nc21 (stereo not drawn)	-66.1
CC(C)OCCCNc1ncnc2c1nc1n2CCCC1	-72.6
COc1ccccc1-n1cc2ccc([N+](=O)[O-])cc2n1	8.8
Cc1ccc(-n2ncc3ccccc3c2=O)cc1Cl	-3.72
CC(C)(C)n1nnnc1C(c1cccc(C#N)c1)N1CCCCCC1 (stereo not drawn)	-4.75
CN(C)c1nc(N)c([N+](=O)[O-])c(N2CCCCCC2)n1	2.69
Cc1ccc2c(c1)nnn2C1CCN(CC(=O)NCCc2nc3ccccc3[nH]2)CC1	-27.9
C=CCN1C=C2C(=O)C(C)(OC(=O)CCc3ccccc3)C(=O)C=C2C=C1c1ccc(C#N)cc1 (stereo not drawn)	-28.8
O=C(NC(=O)c1cccc(Cl)c1)OC[C@@H]1CCCN2CCCCC12 (stereo partly drawn)	-60.9
COc1ccc2cc(C3=CC(=O)C[C@H](c4ccc5c(c4)OCO5)C3)ccc2c1	17.3
O=C(Nc1ccc(Cl)c(C(F)(F)F)c1)N1CCCC(O)C1 (stereo not drawn)	10.9
O=C(c1cc2ccccc2o1)N1CCC(N2CCC(C(=O)N3CCCC3)CC2)CC1	-55.7
Cc1ccc(CN2CCN(Cc3ccccc3F)CC2)cc1.O=C(O)C(=O)O	-12.2
CN(Cc1ccccc1)C(=O)c1cccc(C(=O)N(C)Cc2ccccc2)c1	-3.07
C/C(=N\NC(=O)c1cccc(S(=O)(=O)N2CCOCC2)c1)c1ccc(O)cc1	11.4
N#Cc1c2c(c(Nc3ccc(O)cc3)n3c1nc1ccccc13)CCC2	5.51
CN(CC(=O)N1CCc2[nH]c3ccc(F)cc3c2C1)CC1OCCO1	5.81
COc1ccc2c(c1)CC(N1CCN(C)CC1)c1cc(OC)ccc1S2.O=C(O)/C=C\C(=O)O (stereo not drawn)	-25.9
O=C(C1CCCN1S(=O)(=O)c1cccc2nsnc12)N1CCCCC1 (stereo not drawn)	11
O=C(NCCS(=O)(=O)N1CCN(c2ccc(F)cc2)CC1)c1ccc(Br)o1	-60.1

Structure (SMILES)	hERG current change (%, negative = inhibition) at 10uM [%]
O=C(/C=C/Nc1ccc(S(=O)(=O)Nc2cnc3ccccc3n2)cc1)c1cccnc1	-12.9
Cn1nccc1NC(=O)Nc1cccc(Cl)c1Cl	16.5
CN1CCN(C2=NC(=O)/C(=C/c3ccccc3OS(=O)(=O)c3ccccc3)S2)CC1	-76.1
NC(=O)c1ccc(NC(=O)CN2CCOCC2)cc1	17.9
CC1=C(C(=O)OCc2ccccc2)C(c2ccc(-c3ccccc3)cc2)NC(=O)N1CCCCCC(=O)O (stereo not drawn)	-2.3
COc1ccccc1/C=C(\C#N)C(=O)c1cccn1C	5.95
Fc1ccccc1N1CCN(Cc2ccc3c(c2)OCO3)CC1	-26.8
CCn1ncc(/C=N\NC(=O)c2cc(-c3ccc(C)cc3C)nc3ccccc23)c1C	-8.84
COc1ccc(CCN(Cc2cc3cc(C)ccc3[nH]c2=O)C(C)=O)cc1OC	-6.87
O=C(NC(=S)Nc1ccc(S(=O)(=O)N2CCCCCC2)cc1)c1cccs1	-5.3
CCOc1ccc(NS(=O)(=O)c2ccc(C(=O)N3CCCCC3)cc2)cc1	-9.46
O=C(CSc1nc(=O)n(CCCN2CCOCC2)c2c1CCC2)Nc1ccc([N+](=O)[O-])cc1	-60.4
CC(C)(CNC(=O)c1ccc(-c2ccccc2Cl)o1)N1CCOCC1	-39.9
CC1CN(CC(=O)Nc2ccc(S(N)(=O)=O)cc2)CC(C)O1 (stereo not drawn)	-52
Cc1ccc(CN2CCN(Cc3cnn(-c4ccc(Cl)cc4)c3)CC2CCO)o1 (stereo not drawn)	-69.8
COc1ccc(O)c(CN2CCN(CCc3ccccc3)C(CCO)C2)c1 (stereo not drawn)	-54.6
O=C(COc1ccc(S(=O)(=O)N2CCOCC2)cc1)NCC1CCCO1 (stereo not drawn)	-15.1
CCC(C)NC(=O)Cn1cc2c(n1)CCC(C)C2 (stereo not drawn)	13.8
CCOc1ccc(CC2NCCc3cc(OCC)c(OCC)cc32)cc1OCC (stereo not drawn)	-13.3
Cc1cc2cc(CNC(=O)Cc3ccc([N+](=O)[O-])cc3)ccc2[nH]1	-50.7
COc1ccc(C2c3ccc(O)cc3Oc3ncn(CCCO)c(=N)c32)cc1 (stereo not drawn)	-22.8
O=C(CSc1nc(N2CCOCC2)nc(N2CCOCC2)n1)Nc1ccccc1F	19.2
CCCN1C(=O)c2cc(C(=O)Nc3ccccc3CC)ccc2C1O (stereo not drawn)	2.3
O=C(/C=C/c1ccc([N+](=O)[O-])s1)N1CCCCC1	-38.7

Structure (SMILES)	hERG current change (%, negative = inhibition) at 10uM [%]
CCOC(=O)N1CCN(S(=O)(=O)/C=C/c2ccccc2)CC1	-17.5
COc1cc(S(=O)(=O)NCc2cccnc2)ccc1F	-5.7
CC(C(=O)NC1CCCCC1)N1CCN(S(=O)(=O)c2cccs2)CC1 (stereo not drawn)	-9.2
O=C(COc1ccc(S(=O)(=O)NC2CCCCC2)cc1)NCc1cccnc1	2.91
CCN(CC(=O)NCc1cccs1)C(=O)COc1ccc(C(C)=O)cc1	-45.1
Cc1cccc(-n2c(SCC(=O)NCc3ccco3)nnc2-c2ccco2)c1	-75.7
CC(=O)Nc1ccc(S(=O)(=O)NCCCN2CCOCC2)cc1	16
O=C(NCc1ccccc1Cl)C1CCN(c2cnccn2)CC1	-4.12
CN(O)/C=c1/ccc2c(n1)C(=O)C=CC=2	-8.33
CC(=O)c1ccc(S(=O)(=O)Nc2ccc(-n3cnnn3)cc2)cc1	-6.16
O=C(Nc1ccc(Br)cc1)C1CCN(C(=O)c2ccco2)CC1	-14
O=[N+]([O-])c1ccc(Sc2nccn2Cc2ccccc2)c([N+](=O)[O-])c1	-57.9
O=C(/C=C/c1cccc([N+](=O)[O-])c1)c1ccc2c(c1)OCCO2	3.36
CN1C=CC=C/C1=C1\SC(=S)N(C2CCCCC2)C1=O	-52.3
CCN1CCN(c2ccc([N+](=O)[O-])cc2S(=O)(=O)N2CCOCC2)CC1	-43.9
COc1ccc(C(=O)NC(=S)N2CCN(c3ccccc3OC)CC2)cc1	-21.6
COc1ccc2cc3cc(C(=O)NCCC(C)C)oc3nc2c1	6.93
CCN(CC)C(=O)OCc1c(-c2ccccc2)ncc2ccccc12	-25.5
COc1cc(OC)cc(C(=O)NNC(=O)c2cc(S(=O)(=O)N3CCOCC3)ccc2F)c1	-1.89
O=C(CN1CCN(C(=O)c2cccc(S(=O)(=O)N3CCCC3)c2)CC1)Nc1ccccc1Cl	-66.8
O=C(CCC1CCCN(C(=O)c2ccc3c(c2)OCO3)C1)NCc1ccc(F)c(F)c1 (stereo not drawn)	-8.73
CCN1/C(=C/C(C)=O)Sc2ccc(OC)cc21	-12.7
COc1ccccc1N(C)S(=O)(=O)c1ccc(C(=O)Nc2nccs2)cc1	-30.5
O=C(CNC(=O)c1ccco1)NCC(=O)OCc1cccc(C(=O)Oc2ccccc2)c1	-3.88

Structure (SMILES)	hERG current change (%, negative = inhibition) at 10uM [%]
O=C1c2ccccc2C(=O)N1OCCOCCOCCON1C(=O)c2ccccc2C1=O	-29.2
COc1ccc(C(=O)NCCN2CCN(C(=O)c3ccc(OC)cc3)CC2)cc1	-75.2
COc1ccc(CCNC(=O)c2ccc(CN3CCC(Cc4ccccc4)CC3)cc2)cc1	-15.6
CC(=O)N1CCN(S(=O)(=O)c2cccc(C(=O)NCCc3ccc(Cl)cc3)c2)CC1	-12.1
c1ccc(OCCCn2ccnc2)cc1	16.3
Cc1ccccc1N1C(=O)/C(=C/c2ccco2)C(=O)NC1=S	16.5
OCC1(Cc2ccc(F)cc2)CCCN(CCCC(F)(F)F)C1 (stereo not drawn)	-22.3
COc1ccccc1NC(=O)CCN1CCN(Cc2ccccc2)CC1	-22.3
COc1ccc(CNC(=O)NC2CCCCC2)cc1	2.13
CCCNC(=O)C(Cc1ccc(C(F)(F)F)cc1)NC(=O)c1ccc2ccccc2n1 (stereo not drawn)	14
CCOC(=O)C1CCCN(C(=O)c2sc3nc(-c4ccc(F)cc4)cn3c2C)C1 (stereo not drawn)	-72.9
O=C(O)CCS(=O)(=O)c1cc(Br)cc2c1N(C(=O)C1CC1)CC2	9.39
C=C1C[C@H]2[C@@H]3C=C(C)C4=CC(=O)CC[C@]4(C)[C@H]3CC[C@]2(C)[C@@]1(OC(C)=O)C(C)=O	-21.2
Cc1ccc(S(=O)(=O)NC(=NC2CCCCC2)c2ccccc2)cc1	-55.2
N#Cc1ccccc1S(=O)(=O)N1CCC(C(=O)NCc2ccccc2CN2CCCC2)CC1	-69.1
CCN(CC)S(=O)(=O)c1ccc(C(=O)OCC(=O)Nc2sc3c(c2C#N)CCCCC3)cc1	8.12
Cc1cccc(C)c1NC(=O)CN(C)C(=O)C1CCN(c2ncnc3sc(C)c(C)c23)CC1	-46.7
Cc1cccc(C(=O)NC2CCN(S(=O)(=O)c3ccccc3)CC2)c1	3.41
CCN(CC)CCn1c(=S)[nH]c2cc(Cl)ccc2c1=O	-63.2
Cc1cccc(-n2nnc(C(=O)NCc3ccco3)c2N)c1	-10.2
CCOc1ccccc1NC(=O)N1CCC(NC(=O)c2ccccc2C)CC1	-1.06
